# Assays:
# Experiment in all cases: PBM binding z-score (relative to random genomic background probes); higher = stronger binding; sequences stand for … in GC…GCGATTGACAGCGTAGAATGAAGG
# [1] = system: FXR:RXRa (NR concentration 270 nM, RXRa partner concentration 90 nM)
# Procedure, shortened: (§1)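 Ligand-free nuclear receptor dimers were applied to custom Agilent 4×180K protein-binding microarrays whose double-stranded probes carried direct-repeat seeds, single-nucleotide variants, half-site ablations and random human genomic background sequences in 34-nt variable regions. Incubation lasted 1 h. Binding z-scores were computed against the random background probes from regression-normalized fluorescence.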
# [2] = system: LXRa:RXRa (NR concentration 270 nM, RXRa partner concentration 90 nM)
# Procedure, shortened: as §1
# [3] = system: LXRa homodimer (NR concentration 270 nM)
# Procedure, shortened: as §1
# [4] = system: LXRb:RXRa (NR concentration 270 nM, RXRa partner concentration 90 nM)
# Procedure, shortened: as §1
# [5] = system: LXRb homodimer (NR concentration 270 nM)
# Procedure, shortened: as §1
# [6] = system: PPARa:RXRa (NR concentration 270 nM, RXRa partner concentration 90 nM)
# Procedure, shortened: as §1
# [7] = system: PPARg:RXRa (NR concentration 180 nM, RXRa partner concentration 90 nM)
# Procedure, shortened: as §1
# [8] = system: PPARg:RXRa 270nM:90nM, anti-RXR (NR concentration 270 nM, RXRa partner concentration 90 nM)
# Procedure, shortened: as §1
# [9] = system: PPARg:RXRa 30nM:10nM, anti-RXR (NR concentration 30 nM, RXRa partner concentration 10 nM)
# Procedure, shortened: as §1
# [10] = system: PPARg:RXRa 90nM:30nM, anti-RXR (NR concentration 90 nM, RXRa partner concentration 30 nM)
# Procedure, shortened: as §1
# [11] = system: PPARg:RXRa DBDmut IVT, anti-RXR (DBD mutation: RXRa K156A/R161A, NR concentration 270 nM, RXRa partner concentration 90 nM)
# Procedure, shortened: as §1
# [12] = system: PPARg:RXRa IVT, anti-PPARg (NR concentration 270 nM, RXRa partner concentration 90 nM)
# Procedure, shortened: as §1
# [13] = system: PPARg DBDmut:RXRa IVT, anti-PPARg (DBD mutation: PPARg1 K132A/R137A, NR concentration 270 nM, RXRa partner concentration 90 nM)
# Procedure, shortened: as §1
# [14] = system: PPARg DBDmut IVT, anti-PPARg (DBD mutation: PPARg1 K132A/R137A, NR concentration 270 nM)
# Procedure, shortened: as §1
# [15] = system: PPARg homodimer (NR concentration 180 nM)
# Procedure, shortened: as §1
# [16] = system: PXR:RXRa (NR concentration 270 nM, RXRa partner concentration 90 nM)
# Procedure, shortened: as §1
# [17] = system: PXR homodimer (NR concentration 270 nM)
# Procedure, shortened: as §1
# [18] = system: RARa:RXR (NR concentration 270 nM, RXRa partner concentration 90 nM)
# Procedure, shortened: as §1
# [19] = system: RARa homodimer (NR concentration 270 nM)
# Procedure, shortened: as §1
# [20] = system: RARb:RXRa (NR concentration 270 nM, RXRa partner concentration 90 nM)
# Procedure, shortened: as §1
Sequence,PBM binding z-score [1],PBM binding z-score [2],PBM binding z-score [3],PBM binding z-score [4],PBM binding z-score [5],PBM binding z-score [6],PBM binding z-score [7],PBM binding z-score [8],PBM binding z-score [9],PBM binding z-score [10],PBM binding z-score [11],PBM binding z-score [12],PBM binding z-score [13],PBM binding z-score [14],PBM binding z-score [15],PBM binding z-score [16],PBM binding z-score [17],PBM binding z-score [18],PBM binding z-score [19],PBM binding z-score [20]
CCTACTGGGCCACGAAAGGTCATCGATTCAGTGA,3.74,5.24,4.54,4.28,0.188,5.09,5.36,5.2,2.42,4.73,5.98,5.97,-0.47,0.605,4.31,5.62,0.616,6.08,0.927,4.17
TCATATAGGTAAACCGGTGAAAGTCCGTAAGTTA,0.407,0.533,0.147,0.517,-0.352,1.68,1.17,2.72,3.49,2.97,4.14,3.35,0.791,0.416,0.766,0.768,0.578,0.953,0.584,0.426
TCTGCTAGATCAGTTGGTCAGCTAACGAGCTGCC,-2.98,-0.794,-1.07,-0.988,-0.764,-0.465,-0.552,0.389,1.24,0.547,0.357,-0.283,-0.43,-0.675,-2.6,-0.872,-1.07,-0.915,-1.97,-0.199
CCTTACGGGTCACGAGGTTATAGCACGACGAGCG,6.74,4.6,0.401,4.02,-0.321,5.94,7.45,6.6,3.13,5.31,3.98,5.69,1.85,0.701,2.37,4.46,0.418,5.47,0.688,4.62
CCTGACAGGTGAGAAGGTAACTCAGCCTCGATTA,-0.00915,0.102,-0.219,-0.0265,-0.779,0.763,0.404,0.701,-0.205,0.257,1.12,0.913,-0.717,-0.671,0.832,-0.216,-0.0629,0.621,-0.07,0.751
TCTGCTAGGTCAACGATGGTCAGCTAATCTGCTA,3.45,2.96,-0.225,1.44,-0.144,3.19,2.69,3.14,1.76,2.48,4.23,4.22,0.762,0.898,1.44,1.67,-0.856,2.46,-0.93,4.01
CGTCCAAGGTTAATGCTAGGTCAGTGAAAGCATT,1.98,4.46,1.76,2.28,-0.518,2.21,0.161,0.685,-0.233,0.133,1.24,1.56,0.173,-0.333,1.1,1.81,0.209,2.86,-0.141,2.83
GCAGACACGTGAAACGCAGGTAACTCAGGGTGGC,-0.868,-0.737,-0.81,-0.691,-1.29,-0.718,0.584,-0.446,-0.559,-0.87,-1.12,-0.582,-0.764,-0.343,-2.11,-0.819,-0.73,-0.666,-0.899,-0.551
AGAATGAGGTTATACGAAGATCAGGGAAGAAAGT,2.26,1.67,-0.199,1.54,-0.139,3.25,1.68,1.8,0.749,1.51,2.26,2.05,0.807,0.512,0.484,1.04,0.292,1.61,0.714,1.3
CCTTACGGGTGACTCCAGGTTATAGCATCGGAGT,0.642,5.37,0.839,1.76,-0.486,1.35,0.581,0.491,-0.12,0.123,1.25,1.42,-0.537,-0.755,0.285,1.01,0.0547,1.22,-0.139,0.499
CCTAGCAGGCCACTCTGGGTCACTCAAGGCTTGA,1.22,4.55,0.221,1.91,-0.897,2.33,0.363,0.663,-0.56,0.0943,2.5,3.22,-0.679,-2.2,0.299,1.04,-0.493,1.32,-0.337,1.55
TCATATAGGTAAATGCAAGGTGAAAGTCCGATCT,1.57,1.44,0.321,1.2,0.456,2.03,1.03,2.44,4.33,3.47,4.1,3,0.862,1.12,1.16,1.03,0.736,1.86,0.975,1.19
TCTAGTTTGTCACGGAGGTCACACACGACGGGTA,3.46,3.54,2.3,3.26,1.43,3.88,2.25,3.52,3.81,3.66,1.88,3.07,0.895,1.64,2.96,4.44,1.91,4.55,1.86,3.54
AGAACGAGGGCACGCTGAGTTGAAAGCAGAGTAG,0.945,0.542,-0.955,0.276,-0.933,2.38,2.11,1.77,0.0784,1.03,3.49,3.67,0.808,0.246,0.111,1.36,-0.00968,1.1,-0.124,2.51
AGAATGAGGTTATTAAGATCTGGGAATTGCGGTC,1.76,1.89,0.216,1.26,-0.139,2.79,0.924,1.47,0.36,0.922,3.21,1.94,0.564,0.21,0.467,1.16,0.379,1.66,-0.145,1.29
CATAGCAGGCCAATCTGGGTCACTCAAGGCTTGA,0.72,1.46,-0.00669,0.604,0.0178,3.01,2.72,2.73,0.652,2.05,4.39,5.66,-0.292,-0.125,0.261,1.03,-0.436,1.25,-0.301,1.65
TAGCCTACGTCATGGGCCAGTATACCACGCGAAC,-0.49,-0.556,-0.342,-0.379,-0.666,-0.649,0.599,-0.711,-0.624,-0.961,-0.818,-0.288,-0.41,-0.97,-0.836,-0.57,-0.465,-0.541,-1.11,-0.332
CCTAGCAGGCCAATCTGGGTCAATCAAGGCTTGA,0.324,1.22,-0.656,0.742,-1.17,3.09,1.49,1.95,-0.105,1,3.86,4.7,-0.527,-1.3,0.323,0.743,-0.691,2.06,-0.918,1.31
GGAACGAGGGCAAGTTCATAGCAGAGTTTGATGG,2.59,1.97,0.721,1.46,-0.0122,2.95,2.11,2.35,0.471,1.57,4.12,3.14,-0.982,-0.116,0.648,3.66,5.88,1.72,-0.259,3.37
TGTTGTAGATCAGCAGGTTAAGAAAGCTGGCCAA,-0.297,-0.297,-0.591,-0.397,-0.822,-0.205,-0.588,0.116,-0.287,-0.0252,-1.12,-0.254,-0.00533,-1.02,-0.701,-0.454,-0.604,-0.71,-0.587,-0.157
TCTATTAGGTGAAGGGCAACCGACGAGTCCGTTT,0.937,1.07,0.449,0.669,0.667,2.44,4,5.18,4.86,5.44,5.49,4.75,1.19,0.901,1.58,0.47,0.805,0.687,0.733,2
TATACAGGGACAAAGGCCAGAGTACGAATGTCGA,0.545,0.102,0.279,-0.249,0.97,1.19,2.9,3.98,2.12,3.3,-0.141,1.3,0.681,0.636,0.776,0.0293,0.479,0.273,0.492,1.54
AGTCAAAGTTCAGGACGAGGTAACGTCAAGCACG,4.26,3.98,1.22,1.77,-0.0254,3.5,4.43,4.98,1.87,4.04,-0.313,1.89,0.047,-0.603,3.18,3.06,1.42,3.01,1.63,4.25
ACAGACAGGTGATGCAGGTAACTCAGGCTATCAT,-0.0955,-0.176,-0.459,-0.222,-0.442,0.00895,0.577,-0.188,-0.309,-0.256,0.0988,0.729,0.0271,0.231,0.328,-0.33,0.04,-0.107,0.231,-0.0709
TGGATGAGGTTATAAGATCAGGGAACGTTGCAAA,1.51,1.26,0.181,1.52,0.594,2.42,0.897,1.54,0.844,1.35,-0.0803,0.649,0.558,0.341,0.81,0.986,0.518,1.34,0.465,1.25
ACAGACCGGTGAGTGAAGGTAACTCAGCTGGACG,-0.151,-0.178,-0.654,-0.711,-0.849,-0.708,0.147,-0.715,-0.631,-1.01,-0.439,-0.283,-0.662,-1.09,-0.786,-0.593,-0.655,-0.54,-0.997,-0.197
TGAATGAGGTTAAAGATCAGGGGACGTGGCGTCG,3.07,2.68,-0.153,1.66,1.09,4.35,5.2,6.37,5.28,6.61,2.48,3.35,1.21,0.582,1.75,1.7,-0.086,3.31,0.0279,2.11
TCTGCTAGGTCTGTTGGTCAGCTAACGAGCTGCC,-0.418,-0.439,-1.21,-0.715,0.485,-0.204,-1.23,0.384,0.834,0.687,0.324,0.208,0.17,0.0841,-1.76,-0.467,-0.379,-0.461,-1.79,0.107
ATCGAAAGGTCGAGGTGAATATAGAGAAAGGGAA,4.19,3.5,0.21,2.79,0.889,4.65,3.91,3.97,1.51,2.95,0.454,2.9,1.3,0.685,1.72,2.6,0.39,3.39,1.13,4.2

# Source: the supplement of paper PMC6555819
